In PubChem BioAssay AID686978 (National Center for Advancing Translational Sciences (NCATS), 2013):
Where “and” joins values, the source holds several entries; their conditions need not be identical. Equal entries are not always repeated. About 64,000 (15%) of roughly 420,000 compounds were called active. Inconclusive results (about 27%) are left out. These entries were drawn from the full list. Unmarked numbers belong to inactive results. Calls come from the whole dose curve; as a rule, active = well fitted inhibition curve with a large enough effect; inconclusive = small, poorly fitted or top-dose-only effect; inactive = flat fitted curve, though single readings scatter.

assay: qHTS for Inhibitors of human tyrosyl-DNA phosphodiesterase 1 (TDP1): qHTS in cells in absence of CPT; conditions: DT40 Tdp1-/- hTDP1 cells, no CPT, ATP luminescence, 48 h; activity change, negative = growth inhibition: at 46.2 µM (top of the series); note: nearly all actives have a fitted effect of over 55% in size
How it was run: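 DT40 Tdp1-/-;hTDP1 cells, no CPT (DMSO vehicle only), 400 cells/well; compounds pin-transferred; ≥48 hr, 37 °C; CellTiter-Glo 30 min RT dark, luminescence read.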
% is set by controls: 0 for no effect and ±100 for the full control effect; potency is the fitted concentration of half-maximal effect.

| Structure (SMILES) | activity change, negative = growth inhibition | Potency |
| --- | --- | --- |
| CCN(CC)CCOc1ccc2c(c1)C(=NNC(=O)c1ccccn1)c1cc(OCCN(CC)CC)ccc1-2 |  | 3.26 µM (active) |
| COc1ccc(OC)c(NC(=O)CC(Cc2ccccc2OC)C(=O)O)c1 (centres undefined) |  | 11.2 µM (active) |
| CC(Oc1ccccc1)C(=O)N[C@@H]1C(=O)N2[C@@H]1SC(C)(C)[C@@H]2C(=O)O (some centres undefined) | -3.68% [at 21.1 µM] |  |
| COc1ccccc1C(=O)OCC(=O)NCCNC(=O)COC(=O)c1ccccc1OC | -0.215% |  |
| C=CCOC(=O)C1=C(C)OC(N)=C(C#N)C1c1ccc(F)cc1 (centres undefined) |  | 29.1 µM (active) |
| COC(=O)[C@]1(C)N[C@H](CN(C)C(=O)c2ccc(C(C)(C)C)cc2)[C@@H]2C(=O)N(C)C(=O)[C@@H]21 | -8.27% |  |
| O=C(NC1CCCCC1)C1CCC(CNS(=O)(=O)c2ccccc2)CC1 (centres undefined) | 1.01% |  |
| O=C(O)C1C2CC2CN1C(=O)c1ccc(Cl)cc1Cl (centres undefined) | -14.9% |  |
| CS(=O)(=O)N1CCN(CC(=O)NC2CCCC2)CC1 | -27.4% |  |
| COc1ccccc1CNCc1ccc(C(=O)O)s1 | 1.39% |  |
| CCC(=O)Nc1ccc2nn(-c3ccc(F)cc3)nc2c1 | -27.6% |  |
| CCN(c1ccccc1)S(=O)(=O)c1ccc(OCC(=O)N2CCCC2)cc1 | -17.5% |  |
| COc1ccc(Nc2ncc(C(=O)N3CCN(c4ccccc4OC)CC3)c3ccccc23)cc1 |  | 25.9 µM (active) and 5.8 µM (active) |
| CC1CCN(CCCn2c(SCC(=O)NC3CCCC3)nc3ccccc3c2=O)CC1 | 15.5% |  |
| O=C(O)C1=C/C(=C/C=[N+]2c3cc(O)c(O[C@H]4OC(CO)[C@@H](O)[C@@H](O)[C@@H]4O)cc3C[C@@H]2C(=O)[O-])C[C@H](C(=O)O)N1 (some centres undefined) | -27.2% |  |
| CCCNC(=O)C1(C)CCCN(Cc2c(C)nn(-c3ccccc3)c2C)C1 (centres undefined) | -22.3% |  |
| COc1cc(C)c(S(=O)(=O)N2CCOCC2)c(C)c1C | -15.2% |  |
| C=CCOc1c2ccc(C(=O)N(CC)c3ccc(OC)cc3)cc2nn1C | -5.42% |  |
| O=C(NC1CCCC1)c1ccc(Br)s1 | -11.5% |  |
| O=C1C2(c3ccccc3)CN(CCCO)CC1(c1ccccc1)CN(CCCO)C2 | -8.84% |  |
| COC(=O)C1(C)NC(c2ccc(F)cc2)C2C(=O)N(c3ccccc3)C(=O)C21 (centres undefined) | 17.9% |  |
| Cc1ccc(S(=O)(=O)N2CCN(C)CC2)cc1 | -3.04% |  |
| NC(=O)c1ccc(NC(=O)COC(=O)c2c3c(nc4ccccc24)/C(=C\c2ccc4c(c2)OCO4)CCC3)cc1 |  | 8.2 µM (active) |
| COC(=O)CSc1nc2ccccc2c(=O)n1Cc1ccccc1 | -18.6% |  |
| CCC(C)CCN1CCN=C1N(C)C (centres undefined) | -17.4% |  |
| COC(=O)c1cccc(N(C(=O)CNC(=O)c2cccs2)C(C(=O)NCC2CCCO2)c2ccc(OC)c(OC)c2)c1 (centres undefined) | -19.2% |  |
| CC(=O)c1c(C)n(S(=O)(=O)c2ccc(Cl)cc2)c2ccc(NS(=O)(=O)c3ccc(Cl)cc3)cc12 |  | 14.6 µM (active) |

| Structure (SMILES) | activity change, negative = growth inhibition | Potency |
| --- | --- | --- |
| O=S1(=O)CC(N2CCN(CCO)CC2)CN1Cc1cn(Cc2cccc(Cl)c2)nn1 (centres undefined) | 6.99% |  |
| O=C(Cn1nnc2ccccc2c1=O)NCc1ccc(Cl)cc1 | -26.9% |  |
| CN(C)c1ccc(/C=C/C=C/c2ccnc3ccccc23)cc1 |  | 2 µM (active) |
| COc1ccc2c(c1)C(c1cccs1)=NNC(c1cccnc1)=N2 | -18% |  |
| CCOC(=O)c1sc2nc(CSCC(=O)OCc3ccc(C(=O)OC)o3)[nH]c(=O)c2c1C | -10.1% |  |
| N/C(=N\OC(=O)c1ccc([N+](=O)[O-])cc1)c1ccccn1 | 6.67% |  |
| O=C(Nc1cccc(C(F)(F)F)c1)c1cc(Br)cc(Br)c1O |  | 13.3 µM (active) |
| CCOC(=O)CN/C=C(\C#N)c1ccc(F)cc1 | 8.78% |  |
| COc1cc(C2C(C(=O)c3ccc(C)o3)=C(O)C(=O)N2Cc2cccnc2)ccc1O (centres undefined) | -0.599% |  |
| COc1ccc(NC(=O)N2CC3(CCN(C(C)=O)CC3)C2)cc1 | 11.3% |  |
| CN(N)c1nc(N2CCCC2)nc(N2CCCC2)n1 | -15.5% |  |
| CCCNC(=O)C1(C)CCN(C(=O)c2ccccc2OC(F)(F)F)C1 (centres undefined) | -2.88% |  |
| COc1ccccc1-c1cc2nc(C)c(CCC(=O)O)c(C)n2n1 | -10.6% |  |
| O=C(NC(=O)c1ccccc1)Nc1ccccc1O | -5.92% |  |
| COc1ccc(CC(=O)Nc2ccc(-c3nnc(-c4ccc(C)cc4)o3)cc2)cc1 | -10.4% |  |
| O=C(NC1CC1)c1ccc(-c2ccccc2)cc1 |  | 11.6 µM (active) |
| Cc1nc(C)c2c(c1C(F)(F)F)-c1ccccc1C2(F)F | -11.9% |  |
| CCc1nnc(NC(=O)CCCSc2nc3ccccc3[nH]2)s1 | -6.59% |  |
| CN(CC(=O)N1CCN(c2ccccc2)CC1)S(=O)(=O)c1cccs1 | -22.1% |  |
| O=C1CC(=O)Nc2cc(S(=O)(=O)N3CCN(c4cccc(C(F)(F)F)c4)CC3)ccc2N1 | 9.11% |  |
| Cc1nc2sccn2c(=O)c1S(=O)(=O)NCCc1ccccc1 | -9.8% |  |
| Nc1nnn(CC(=O)N/N=C/c2ccc(O)cc2)n1 | 1.74% |  |
| CC(O)c1ccc(OCCN(C)c2ccccn2)cc1 (centres undefined) | -6.31% |  |
| COc1ccc(NC(=O)Nc2cccc(-c3noc(C)n3)c2)cc1 | -28.2% |  |
| O=S(=O)(c1ccccc1)c1nc(-c2ccccc2F)oc1NCc1cccnc1 | 5.86% |  |
| COc1ccc(C=C2CCC3C(CCCC34OCCO4)C2=O)cc1 (centres undefined) |  | 23.1 µM (active) |
| O=C(c1cc(-c2ccc(Cl)s2)nc2ccccc12)N1CCOCC1 | -23.9% |  |
